We go through 24 compounds from PubChem BioAssay.

This assay in a line: blood-stage malaria parasite viability loss – strain 3D7, DAPI fluorescence, 100 nL, primary screen (AID 1184).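 Note: parasites grown inside human red blood cells in medium with human serum.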 Conditions: P. falciparum 3D7 growth, 3 d, higher = more signal.
`C[C@@H]1C=CCC(=O)OC[C@H]2O[C@@H](C=C[C@@H]2O)[C@H](C)C=CCC(=O)OC1` registered a z-score of 0.387. As to `CC(CCN1CCCc2nc(C)c(C)cc21)=NOC(C)CN1CCCCc2nc(C)c(C)cc21` (centres undefined), the z-score is -0.153. Regarding `CC(CCN1CCCCc2nc(C)c(C)cc21)=NO[C@@H](C)c1cn([C@H](CO)Cc2ccccc2)nn1`, the z-score was -0.257. In the case of `CC(C)=CCCC(C)=CCON=C1C[C@@H](O)[C@@H](O)[C@@H]2[C@@H]3C(=O)N(C(C)(C)C)C(=O)[C@@H]3CC[C@H]12` it was 1.46; in that of `CCN1C(=O)[C@@H]2[C@H]3C(=CC[C@@H]2C1=O)C1(OCCCO1)[C@H]1O[C@H]1[C@H]3O`, -1.63.

Compound `O=C1C[C@@H](O)[C@@H](O)[C@@H]2[C@@H]3C(=O)N(C[C@@H]4CCCO4)C(=O)[C@@H]3CC[C@@H]12` showed a z-score of -0.223.

`CCOC(=O)NN=C1C[C@@H](O)[C@@H](O)[C@@H]2[C@@H]3C(=O)N([C@@H](C)c4ccccc4)C(=O)[C@@H]3CC[C@H]12` gave a z-score of -0.125. The compound `CCCNC(=O)OC[C@H]1O[C@H](c2ccccc2)C=C[C@@H]1Oc1ccc(OC)cc1` showed a z-score of 0.284. In the case of `C[C@H]1CC[C@H]2C(=O)O[C@H](COc3ccc(C(C)(C)C)cc3)CN2[C@@H]1c1ccc(Br)cc1`, the z-score was -0.398. The compound `CCOC(=O)[C@H](Cc1ccccc1)NC(=O)CCC1CC(OC(=O)NCc2cccc3ccccc23)CC2(CCCC(COC(=O)NCCC(C)C)O2)O1` (some centres undefined) displayed a z-score of 0.0857. As for `COC(=O)[C@@H]1CC[C@H](C)[C@@H](c2ccc(C)cc2)N1C(=O)c1ccc(C=NOC[C@@H](C)[C@H](OCc2ccccc2)C(C)C)cc1`, the z-score is -1.87. In turn, `C=CC[C@@H]1C=C[C@H](ON=C(C)CCC(=O)OC[C@H]2O[C@H](C#Cc3ccccc3)C=C[C@@H]2Oc2ccc(C)cc2)[C@@H](CO)O1` returned a z-score of 0.37. Under `CCOC(=O)[C@H](CC(C)C)NC(=O)CCC1CC(OC(=O)NCc2cccc3ccccc23)CC2(CCCC(COC(=O)NCc3ccncc3)O2)O1` (some centres undefined) stands -0.652. `COc1ccc(O[C@H]2C=C[C@@H](c3ccccc3)O[C@@H]2COC(=O)CCC(C)=NOC(C)CN2CCCc3nc(C)c(C)cc32)cc1` (some centres undefined) had a z-score of -1.95. With `COC(=O)CC=C[C@@H](C)[C@@H]1C=C[C@H](O)[C@@H](CO)O1`, the z-score is 0.247. With `COC(=O)C1=C(C)N(Cc2ccccc2)[C@]23O[C@](C(=O)OC)(C(=O)N2[C@@H]1c1ccccc1)C(C(=O)OC)=C3C(=O)OC`, the z-score was -1.08. In turn, `CCCNC(=O)OC[C@H]1O[C@H](CCON=C(C)CCN2CCCc3nc(C)c(C)cc32)C=C[C@@H]1Oc1ccc(OC)cc1` returned a z-score of -2.33.

Compound `CCOC(=O)[C@H](Cc1ccccc1)NC(=O)CCC1CC(OC(=O)NCc2ccc3c(c2)OCO3)CC2(CCCC(COC(=O)NCCc3ccccc3OC)O2)O1` (some centres undefined) came in with a z-score of -1.78. Regarding `COC(=O)CC=C[C@@H](C)[C@H](OCc1cccc(-c2ccccc2)c1)C1CCCCC1`, the z-score was -0.257. With `COC(=O)[C@@H]1CC[C@@H](C)[C@H](c2ccc(Br)cc2)N1`, the z-score stood at 0.303.

For `CCN1C(=O)[C@H]2[C@H]3[C@H](O)[C@H](O)CC(=NNC(=O)OCc4ccc(OC)cc4)[C@@H]3CC[C@H]2C1=O`, the z-score is -0.18. `CO[C@H]1COC(=O)CC=C[C@H](C)[C@@H](OC)COC(=O)[C@H](C)COC(=O)CC=C[C@@H]1C` displayed a z-score of 0.916. In turn, `CO[C@H]1COC(=O)[C@@H]2CCCN2C(=O)CC=C[C@@H](C)[C@H](OC)COC(=O)[C@@H](OCc2ccccc2)C=C[C@@H]1C` returned a z-score of -1.42.

On to `COc1ccc(O[C@H]2C=C[C@@H](c3ccccc3)O[C@@H]2CON=C2[C@H]3CCn4c(=O)n(-c5ccccc5)c(=O)n4[C@H]3[C@H](O)[C@@H]3O[C@H]23)cc1`, for which the z-score is -0.725.
